Records with an inconclusive call do not appear. Active and inactive are the calls of the source. The call rests on the fitted dose curve; in most records, active means well fitted inhibition curve with a large enough effect; inconclusive means small, poorly fitted or top-dose-only effect; inactive means no such curve, though single readings can be large or run the other way.
Experiment: BET inhibitor-based combinations targeting novel dependencies in MECOM-rearranged (r) AML: SET-2 cell line (AID 2202231); further: nearly all actives have a fitted effect of over 35% in size
Settings: SET-2 AML cells viability, CellTiter-Glo luminescence, 48 h; viability: hits give low values, series mostly up to about 46 µM
Description: Ecotropic viral insertion site 1 (EVI1) is located on chromosome 3q26.2 as part of the MECOM (MDS and EVI1 complex) locus. Under normal hematopoiesis, EVI1 is a regulator of hematopoietic stem cell maintenance and self-renewal and EVI1 levels decrease as the cells differentiate. In approximately 5-10% of de novo acute myeloid leukemia (AML) EVI1 is aberrantly expressed, including Chromosomal inv(3)(q21;q26.2) or t(3;3)(q21;q26.2) alterations (MECOM-r) that account for about 50% of AML with EVI1 overexpression 31. AMLs with high levels of EVI1 have a poor prognosis and an overall survival time averaging between 10-14 months. EVI1 overexpression confers resistance in leukemia cells, highlighting the need to develop new targeted therapies for EVI1 overexpressing AMLs.
Here, we performed an unbiased chemical drug screening by evaluating the single agent activity of a collection of 2,480 oncology-focused, approved and investigational drugs (NCATS Mechanism Interrogation Plates, MIPE v5.0) against a panel of seven AML cell lines. These included four MECOM-r cell-lines (AML-191, AML-194, UCSD-AML1 and HNT-34) and three non-MECOM-r AMLs (MV4-11, OCI-AML3 and SET-2). Exploiting the mechanistic redundancy built in the library, we identified target-level sensitivities in MECOM-r AML cells and relative activity as compared to other AML subtypes.
A collection of 2480 mechanistically annotated dugs (MIPE v5.0) was used to screen four 3q26.2 rearranged AML cell lines and three non-3q26.2 rearranged AML cell lines. This library purposely exploits redundancy by including multiple inhibitors of key onco-targets, while simultaneously encompassing mechanistic diversity, targeting more than 800 distinct mechanisms of action. Briefly, cells were seeded in 5 uL of growth media using a Multidrop Combi dispenser into 1536 well white polystyrene tissue culture treated plates (Corning) at a density of 500cells/well. For each cell-line, for each of the 2480 drugs in MIPE v5.0 library, an 11-point dose curve was generated via a 1536 pin-tool. Plates were incubated for 48 hr at standard incubator conditions, covered by a stainless steel gasketed lid to prevent evaporation. Cell viability was determined by luminescence based, Cell Titer Glo assay (Promega). In detail, 3 uL of Cell Titer Glo were added to each well and plates were incubated at room temperature for 15 min with a stainless-steel lid in place. Luminescence readings were taken using a Viewlux (PerkinElmer) with a 2 s exposure time per plate. Compound dose-response curves were normalized to DMSO and empty well controls on each plate. Quantitative drug activity data from dose-response curves was determined utilizing area Under the Curve (AUC) and Z-transformed AUC (Z-AUC, a mean-centering transformation applied to each individual cell-line screened).
Potency means the concentration at half of the fitted maximal effect.

Compound | viability | Potency
CC(NC(C)(C)C)C(=O)c1cccc(Cl)c1 (stereo not given) | 111% (inactive) | 
CN[C@@H]1Cc2cccc3[nH]c(=O)n(c23)C1 | 120% (inactive) | 
NN=C(N)N | 108% (inactive) | 
C/C(=C\c1csc(C)n1)[C@@H]1C[C@@H]2O[C@]2(C)CCC[C@H](C)[C@H](O)[C@@H](C)C(=O)C(C)(C)[C@@H](O)CC(=O)O1 |  | 0.0186 µM (active)
CN(C)c1cc2c(cc1Sc1nc3c(N)nccc3n1CCNCC(C)(C)C)OCO2 |  | 1.32 µM (active)
N#CC(O[C@@H]1O[C@H](CO[C@@H]2O[C@H](CO)[C@@H](O)[C@H](O)[C@H]2O)[C@@H](O)[C@H](O)[C@H]1O)c1ccccc1 (stereo not given in full) | 93.9% (inactive) | 
O=C(O)c1nn(Cc2ccc(Cl)cc2Cl)c2ccccc12 | 107% (inactive) | 
Cc1cccc(C)c1NC(=O)CN1CCCC1=O | 109% (inactive) | 
CCCCCCC(C)(C)c1cc(O)c2c(c1)OC(C)(C)C1CC=C(CO)C[C@H]21 (stereo not given in full) |  | 23.5 µM (active)
COC(=O)[C@@H](N)CCCN=C(N)N[N+](=O)[O-] | 109% (inactive) | 
Cc1[nH]nc2ccc(-c3cncc(OC[C@@H](N)Cc4c[nH]c5ccccc45)c3)cc12 |  | 1.05 µM (active)
CC[C@@H](C(N)=O)N1CCCC1=O | 108% (inactive) | 
C=C(C)[C@H]1Cc2c(ccc3c2O[C@@H]2COc4cc(OC)c(OC)cc4[C@@H]2C3=O)O1 |  | 1.18 µM (active)
N=c1c2c(-c3ccccc3)c(-c3ccccc3)n(Cc3ccccc3)c2ncn1C1CCC(O)CC1 (stereo not given) |  | 1.32 µM (active)
CC(=O)Nc1ccc(OC[C@](C)(O)C(=O)Nc2ccc([N+](=O)[O-])c(C(F)(F)F)c2)cc1 | 114% (inactive) | 
Cc1c(N)nc([C@H](CC(N)=O)NC[C@@H](N)C(N)=O)nc1C(=O)N[C@H](C(=O)N[C@@H](C)[C@H](O)[C@@H](C)C(=O)N[C@@H](C(=O)NCCc1nc(-c2nc(C(=O)NCCC[S+](C)C)cs2)cs1)[C@@H](C)O)C(O[C@H]1O[C@H](CO)[C@H](O)[C@@H](O)[C@H]1O[C@H]1O[C@H](CO)[C@@H](O)[C@H](OC(N)=O)[C@@H]1O)c1cnc[nH]1 (stereo not given in full) | 100% (inactive) | 
CCCC[N+]1(C)[C@H]2CC(OC(=O)[C@H](CO)c3ccccc3)C[C@H]1[C@H]1O[C@H]12 (stereo not given in full) | 109% (inactive) | 
CCc1c(C(=O)C(N)=O)c2c(OCC(=O)O)cccc2n1Cc1ccccc1 | 113% (inactive) | 
Cn1c(COP(=O)(NCCBr)NCCBr)cnc1[N+](=O)[O-] | 123% (inactive) | 
C[C@@H]1O[C@@H](O[C@H]2C[C@@H](O)[C@]3(CO)[C@H]4[C@H](O)C[C@]5(C)[C@@H](C6=CC(=O)OC6)CC[C@]5(O)[C@@H]4CC[C@]3(O)C2)[C@H](O)[C@H](O)[C@H]1O |  | 0.0742 µM (active)

Compound | viability | Potency
O=C(N[C@@H](COc1ccc2[nH]c(=O)[nH]c2c1)c1ccccc1)c1cccn(Cc2ccc(F)c(F)c2)c1=O | 94% (inactive) | 
C[C@@H]1CC[C@H]2[C@@H](C)C(=O)O[C@@H]3O[C@@]4(C)CC[C@@H]1[C@]32OO4 | 93.5% (inactive) | 
O=C(CBr)N1CC([N+](=O)[O-])([N+](=O)[O-])C1 |  | 38.2 µM (active)
N[C@@H](Cc1ccc(N(CCCl)CCCl)cc1)C(=O)O |  | 4.68 µM (active)
CC[C@@]1(O)C(=O)OCc2c1cc1n(c2=O)Cc2cc3ccccc3nc2-1 |  | 0.0132 µM (active)
CC1=C2C[C@H]3[C@@H](CC=C4C[C@@H](O)CC[C@@]43C)[C@@H]2CC[C@]12O[C@@H]1C[C@H](C)CN[C@H]1[C@H]2C | 113% (inactive) | 
O=C1CC[C@@]2(O)[C@H]3Cc4ccc(O)c5c4[C@@]2(CCN3CC2CC2)[C@H]1O5 | 123% (inactive) | 
C[C@]12Cc3cn[nH]c3C[C@@H]1CC[C@@H]1[C@@H]2CC[C@@]2(C)[C@H]1CC[C@]2(C)O | 57.3% (inactive) | 
CCOc1ccccc1-n1c(C(C)N2CCN(C(=O)COc3ccc(Cl)cc3)CC2)nc2ccccc2c1=O (stereo not given) |  | 1.32 µM (active)
COC12C(COC(N)=O)C3=C(C(=O)C(C)=C(N)C3=O)N1CC1C2N1C (stereo not given) | 107% (inactive) | 
CC(C)(O)C(=O)Nc1ccc([N+](=O)[O-])c(C(F)(F)F)c1 |  | 23.5 µM (active)
COc1ccc(N(C(=O)Oc2c(C)cccc2C)c2ccnc(Nc3ccc(N4CCN(C)CC4)cc3)n2)c(OC)c1 | 117% (inactive) | 
O=c1cccc2n1CC1CNC[C@H]2C1 | 119% (inactive) | 
CO[C@H]1CCC(O[C@H]2C[C@H]([C@]3(C)CC[C@]4(C[C@H](O)[C@@H](C)[C@@H]([C@@H](C)/C=C(\C)C(=O)[C@H](C)C[C@H](C)C(=O)O)O4)O3)O[C@]3(O[C@@H]([C@H]4O[C@@](O)(CO)[C@H](C)C[C@@H]4C)C[C@@H]3C)[C@@H]2C)O[C@@H]1C (stereo not given in full) |  | 1.48 µM (active)
CN(C)CCN(C)CCc1ccc(Cl)c(Cl)c1 | 103% (inactive) | 
CCOC(=O)Nc1ccc(NCc2ccc(F)cc2)cc1N | 102% (inactive) | 
Cc1cc(SCc2sc(-c3ccc(C(F)(F)F)c(F)c3)nc2C)ccc1OCC(=O)O | 99.6% (inactive) | 
CCOC(=O)c1c(C(C#N)=CN)c2ccc(Cl)c(Cl)c2n1C | 114% (inactive) | 
COc1ccc(C(=O)c2c(C)n(CCN3CCOCC3)c3cc(I)ccc23)cc1 |  | 13.2 µM (active)
CCNC(=O)C[C@@H]1N=C(c2ccc(Cl)cc2)c2cc(OC)ccc2-n2c(C)nnc21 |  | 2.63 µM (active)

Reference: PubChem BioAssay (NCATS)
